For eight molecules, growth results are on record in PubChem BioAssay (NCI).

Test systems include SK-MEL-2 melanoma; EKVX NSCLC; SN12C renal; UO-31 renal; TK-10 renal; ACHN renal; CAKI-1 renal; A498 renal; CCRF-CEM leukemia; MOLT-4 leukemia; SR leukemia; RPMI-8226 leukemia; OVCAR-8 ovarian; OVCAR-5 ovarian; OVCAR-4 ovarian; SK-OV-3 ovarian; OVCAR-3 ovarian; HS 578T breast; NCI/ADR-RES ovarian; IGROV1 ovarian.
Assay in all cases: NCI-60 one-dose screen, 48 h (100 = growth as untreated, 0 = no growth, -100 = all killed)
Holding throughout (conditions): 10 µM unless noted

SMILES strings stand for the structures. About 83,000 compounds went through this panel and 20% of them were active in at least one assay; those are over-represented in the sample as a whole.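 The endpoint reported here, percent growth, reads 100 for growth as untreated, 0 for no net growth and -100 for all cells dead.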 A number with no mark means an inactive call. Calls of active or inactive are those of the source. Rule for the calls: active = growth percent below 10; inactive = the rest.

For the molecule `O=C(/C=C(\Nc1ccccc1)c1ccccc1)c1cn(-c2ccc([N+](=O)[O-])cc2)nn1`, the growth is 5.29% (active) in the assay on SK-MEL-2 melanoma; 100% with EKVX NSCLC; 104% with SN12C renal; 69% with UO-31 renal; 118% in the assay with TK-10 renal; 94.6% in the assay with ACHN renal. Besides, the growth in the assay on CAKI-1 renal is 108%; with A498 renal, 96.2%; in the assay with CCRF-CEM leukemia, 71.4%; in the assay with MOLT-4 leukemia it was 64.3%; with SR leukemia it was 69.4%; in the assay with RPMI-8226 leukemia it was 84%. Further, the growth with OVCAR-8 ovarian was 53.5%; in the assay with OVCAR-5 ovarian, 116%; with OVCAR-4 ovarian, 87.9%; with SK-OV-3 ovarian, 106%; in the assay on OVCAR-3 ovarian, 112%; in the assay on HS 578T breast, 63%. Moreover, in the assay with NCI/ADR-RES ovarian, the growth was 111%.

Regarding `O=C1c2cccc(NCCN=Cc3ccccc3O)c2C(=O)c2c(NCCN=Cc3ccccc3O)cccc21`, the growth in the assay on SK-MEL-2 melanoma was 46.5%; with EKVX NSCLC, 39.8%; in the assay with SN12C renal it was 44.5%; in the assay with UO-31 renal, -4.5% (active); with TK-10 renal, 22.5%; with ACHN renal, 15.4%. For the same molecule, the growth in the assay with CAKI-1 renal was 27.6%; in the assay with A498 renal, 50.7%; in the assay with CCRF-CEM leukemia, 3.44% (active); in the assay with MOLT-4 leukemia, 15%; in the assay with SR leukemia it was -20.9% (active); in the assay with RPMI-8226 leukemia it was -9.08% (active). The growth in the assay with OVCAR-8 ovarian was 17%; in the assay with OVCAR-5 ovarian, 15.9%; in the assay on OVCAR-4 ovarian, 2.43% (active); in the assay with SK-OV-3 ovarian, 29%; with OVCAR-3 ovarian, 11.1%; in the assay on HS 578T breast it was 4.31% (active). Moreover, the growth in the assay on NCI/ADR-RES ovarian is 93.9%.

In the case of `OC(c1cc(-c2cccc(Cl)c2)nc2ccccc12)C1CCCCN1` (configuration not stated), the growth in the assay on SK-MEL-2 melanoma was -92% (active); in the assay with EKVX NSCLC it was 47.3%; with SN12C renal, -5.08% (active); in the assay on UO-31 renal, -44.8% (active); with TK-10 renal, -63.2% (active); with ACHN renal, -0.726% (active). For the same molecule, the growth with CAKI-1 renal is -36.5% (active); in the assay with A498 renal, 56.3%; with CCRF-CEM leukemia, -8.29% (active); in the assay on MOLT-4 leukemia, -30.6% (active); in the assay with SR leukemia, -33.8% (active); in the assay with RPMI-8226 leukemia, -26.8% (active). Besides, the growth in the assay with OVCAR-8 ovarian is -52.6% (active); with OVCAR-5 ovarian it was 2.42% (active); in the assay with SK-OV-3 ovarian it was 48.3%; with IGROV1 ovarian, -61.7% (active); with OVCAR-3 ovarian, -13.1% (active); with HS 578T breast it was 34.9%. For the same molecule, the growth in the assay on NCI/ADR-RES ovarian is -29.4% (active).

Consider `Cc1ccc2c(c1)C(=O)/C(=C\Nc1ccc(C(N)=O)cc1)C(O)O2` (configuration not stated), for which the growth in the assay with SK-MEL-2 melanoma was 77.4%; in the assay with EKVX NSCLC, 97.8%; with SN12C renal it was 136%; in the assay with UO-31 renal, 79.3%; in the assay on TK-10 renal, 120%; in the assay on ACHN renal it was 104%. For the same molecule, the growth with CAKI-1 renal was 82.3%; with A498 renal it was 115%; in the assay with CCRF-CEM leukemia, 78.3%; in the assay on MOLT-4 leukemia, 80.6%; in the assay on SR leukemia it was 97.1%; in the assay with RPMI-8226 leukemia, 46.5%. Also, the growth in the assay on OVCAR-8 ovarian is 97.1%; in the assay on OVCAR-5 ovarian, 110%; in the assay with OVCAR-4 ovarian, 101%; in the assay with SK-OV-3 ovarian, 107%; in the assay on OVCAR-3 ovarian, 84.6%; in the assay on HS 578T breast, 97.4%. Further, the growth in the assay on NCI/ADR-RES ovarian is 110%.

For `COc1ccc(-c2cnc(SCC(=O)Nc3ccc(-c4nc5ccccc5s4)cc3)n2-c2ccc(OC)cc2)cc1`, the growth with SK-MEL-2 melanoma is 102%; in the assay with EKVX NSCLC, 108%; with SN12C renal, 104%; in the assay on UO-31 renal, 91.7%; in the assay on TK-10 renal, 108%; in the assay on ACHN renal, 111%. The growth is 103% with CAKI-1 renal; 108% with A498 renal; 94.2% in the assay on CCRF-CEM leukemia; 105% with MOLT-4 leukemia; 99.5% in the assay on SR leukemia; 113% in the assay with RPMI-8226 leukemia. Besides, the growth in the assay on OVCAR-8 ovarian was 105%; with OVCAR-5 ovarian it was 99%; with SK-OV-3 ovarian, 111%; in the assay on IGROV1 ovarian it was 91.5%; in the assay with OVCAR-3 ovarian, 109%; in the assay with HS 578T breast, 105%. Also, the growth with NCI/ADR-RES ovarian was 107%.

For `Nc1ccc(Oc2c(F)c(F)c(Oc3ccc(N)cc3)c(F)c2F)cc1`, the growth in the assay on SK-MEL-2 melanoma is 17.5%; with EKVX NSCLC, 105%; in the assay on SN12C renal, 103%; in the assay on UO-31 renal, 63.6%; with TK-10 renal it was 101%; in the assay with ACHN renal it was 93.5%. The growth in the assay with CAKI-1 renal is 95.6%; in the assay with A498 renal it was 111%; in the assay on CCRF-CEM leukemia, 78.2%; in the assay with MOLT-4 leukemia it was 79.3%; in the assay on SR leukemia it was 96.3%; in the assay with RPMI-8226 leukemia, 82.9%. The growth with OVCAR-8 ovarian is 101%; in the assay with OVCAR-5 ovarian it was 83.4%; with OVCAR-4 ovarian, 83.8%; with SK-OV-3 ovarian it was 105%; with OVCAR-3 ovarian, 101%; in the assay with HS 578T breast, 95.4%. Moreover, the growth in the assay with NCI/ADR-RES ovarian is 94%.

As for `CCOC(=O)c1sc(NC(=O)COc2ccc(/C=C3\CCc4cc(OC)ccc4C3=O)cc2)nc1C`, the growth is 62.3% in the assay with SK-MEL-2 melanoma; 90.6% in the assay with EKVX NSCLC; 86.2% with SN12C renal; 14.5% in the assay with UO-31 renal; 115% with TK-10 renal; 103% with ACHN renal. The growth in the assay with CAKI-1 renal is 76.7%; in the assay on A498 renal, 76.6%; with CCRF-CEM leukemia it was -62.6% (active); with MOLT-4 leukemia, 7.56% (active); with SR leukemia, 44.3%; in the assay with RPMI-8226 leukemia it was 42.5%. Besides, the growth in the assay on OVCAR-8 ovarian is 90.5%; in the assay on OVCAR-5 ovarian it was 103%; with OVCAR-4 ovarian, 92.6%; in the assay with SK-OV-3 ovarian, 122%; in the assay on OVCAR-3 ovarian, 105%; in the assay on HS 578T breast, 94.4%. Moreover, the growth with NCI/ADR-RES ovarian was 86.6%.

`COC(=O)N/N=C/c1coc2ccc(Cl)cc2c1=O`: the growth in the assay with SK-MEL-2 melanoma is 68.5%; with EKVX NSCLC, 85.4%; in the assay on SN12C renal it was 88.1%; with UO-31 renal, 84.1%; in the assay on TK-10 renal, 120%; in the assay with ACHN renal, 91.6%. In addition, the growth in the assay with CAKI-1 renal was 81.8%; in the assay on A498 renal it was 111%; in the assay on CCRF-CEM leukemia it was 90.7%; in the assay on MOLT-4 leukemia, 84.2%; in the assay with SR leukemia, 53.8%; with RPMI-8226 leukemia, 60.3%. Besides, the growth was 110% with OVCAR-8 ovarian; 95.3% in the assay with OVCAR-5 ovarian; 97% in the assay on OVCAR-4 ovarian; 92.3% with SK-OV-3 ovarian; 63.4% with OVCAR-3 ovarian; 92.8% in the assay on HS 578T breast. Further, in the assay on NCI/ADR-RES ovarian, the growth is 99%.
